# Measurements as given in publication PMC7862700, “An all-to-all approach to the identification of sequence-specific readers for epigenetic DNA modifications on cytosine”.
# What was measured:
# Assay in all cases: DAPPL (digital affinity profiling via proximity ligation, sequencing); 10 mM Tris-HCl pH 7.5, 50 mM NaCl, 1 mM DTT, 4% glycerol, room temperature, 30 min; GST-TFs on glutathione beads, 16-mer random dsDNA library, 0.1% formaldehyde crosslink after washing; high values mean tight binding
# FLI1 = molecular target: T1, FLI1 (Homo sapiens, UniProt Q01543 1-452); details: protein: recombinant; tags: N-terminal GST; dsDNA, one strand shown
# T1 sequence: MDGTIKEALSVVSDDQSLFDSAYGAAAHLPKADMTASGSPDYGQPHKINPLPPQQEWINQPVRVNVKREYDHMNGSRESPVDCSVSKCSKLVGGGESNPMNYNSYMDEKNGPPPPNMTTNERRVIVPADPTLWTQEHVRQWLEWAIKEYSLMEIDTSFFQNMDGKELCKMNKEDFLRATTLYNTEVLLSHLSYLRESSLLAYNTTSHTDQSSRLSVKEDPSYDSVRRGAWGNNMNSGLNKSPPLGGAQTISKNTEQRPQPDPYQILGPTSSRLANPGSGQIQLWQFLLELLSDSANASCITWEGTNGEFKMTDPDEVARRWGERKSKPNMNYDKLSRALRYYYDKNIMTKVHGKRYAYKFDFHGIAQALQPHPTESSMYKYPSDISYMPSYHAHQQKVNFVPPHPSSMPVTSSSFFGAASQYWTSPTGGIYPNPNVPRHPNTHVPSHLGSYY
# Outline: (§1)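 A tag-only sample was pooled with DNA-barcoded human transcription factors that had been expressed in yeast as GST fusions and captured on glutathione beads. The pools were incubated for 30 min at room temperature with 200 nmole of a random double-stranded 16-mer DNA library in Tris/NaCl/DTT/glycerol buffer, then washed, crosslinked with 0.1% formaldehyde, proximity-ligated (BsaI/T4 ligase, 1 h, 37 °C), PCR-amplified and sequenced on an Illumina NextSeq500. Binding signal is each hexamer's read frequency for a factor divided by its frequency for the tag-only sample.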
# ELK1 = molecular target: T2, ELK1 (Homo sapiens, UniProt P19419 1-428); details: protein: recombinant; tags: N-terminal GST; dsDNA, one strand shown
# T2 sequence: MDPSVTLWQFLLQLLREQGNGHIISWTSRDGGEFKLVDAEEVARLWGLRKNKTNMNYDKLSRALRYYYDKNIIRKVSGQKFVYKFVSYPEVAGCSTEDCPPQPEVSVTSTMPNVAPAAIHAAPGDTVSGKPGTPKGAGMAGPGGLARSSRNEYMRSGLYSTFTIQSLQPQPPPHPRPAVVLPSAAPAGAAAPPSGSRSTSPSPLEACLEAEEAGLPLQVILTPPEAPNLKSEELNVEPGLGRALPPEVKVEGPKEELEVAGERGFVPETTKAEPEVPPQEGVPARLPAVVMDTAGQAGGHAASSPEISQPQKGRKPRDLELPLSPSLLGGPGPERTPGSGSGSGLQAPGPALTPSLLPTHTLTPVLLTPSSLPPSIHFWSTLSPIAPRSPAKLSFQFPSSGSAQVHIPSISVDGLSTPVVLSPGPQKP
# Outline: as §1
# GABPA = molecular target: T3, GABPA (Homo sapiens, UniProt Q06546 1-454); details: protein: recombinant; tags: N-terminal GST; dsDNA, one strand shown
# T3 sequence: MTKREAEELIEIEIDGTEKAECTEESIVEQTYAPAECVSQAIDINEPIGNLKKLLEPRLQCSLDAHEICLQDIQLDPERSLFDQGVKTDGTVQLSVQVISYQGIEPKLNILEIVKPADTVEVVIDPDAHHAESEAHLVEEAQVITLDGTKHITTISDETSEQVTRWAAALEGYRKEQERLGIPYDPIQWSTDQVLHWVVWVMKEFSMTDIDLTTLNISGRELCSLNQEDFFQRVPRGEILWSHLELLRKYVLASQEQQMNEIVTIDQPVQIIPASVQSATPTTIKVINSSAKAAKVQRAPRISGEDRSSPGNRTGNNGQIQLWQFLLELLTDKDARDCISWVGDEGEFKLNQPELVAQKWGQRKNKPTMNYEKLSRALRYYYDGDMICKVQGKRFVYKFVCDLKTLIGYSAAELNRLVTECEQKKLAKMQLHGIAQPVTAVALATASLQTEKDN
# Outline: as §1
# ERG = molecular target: T4, ERG (Homo sapiens, UniProt P11308 1-479); details: protein: recombinant; tags: N-terminal GST; dsDNA, one strand shown
# T4 sequence: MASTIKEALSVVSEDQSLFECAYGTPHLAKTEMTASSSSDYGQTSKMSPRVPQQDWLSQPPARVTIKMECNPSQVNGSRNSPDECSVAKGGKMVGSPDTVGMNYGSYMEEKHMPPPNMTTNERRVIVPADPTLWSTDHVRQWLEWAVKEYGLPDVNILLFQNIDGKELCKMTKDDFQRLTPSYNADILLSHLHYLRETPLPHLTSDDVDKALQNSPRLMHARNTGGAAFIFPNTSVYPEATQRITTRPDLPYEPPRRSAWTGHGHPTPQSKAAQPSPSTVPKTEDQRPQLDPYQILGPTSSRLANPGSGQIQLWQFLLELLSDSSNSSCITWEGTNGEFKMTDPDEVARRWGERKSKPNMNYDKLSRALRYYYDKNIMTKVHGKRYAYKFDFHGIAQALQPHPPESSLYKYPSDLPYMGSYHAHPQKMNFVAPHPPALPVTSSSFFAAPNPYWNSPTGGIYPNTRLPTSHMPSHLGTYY
# Outline: as §1
# ELF1 = ELF1 (Homo sapiens, UniProt P32519 1-619); details: protein: recombinant; tags: N-terminal GST; dsDNA, one strand shown
# Sequence of ELF1 (P32519 whole entry): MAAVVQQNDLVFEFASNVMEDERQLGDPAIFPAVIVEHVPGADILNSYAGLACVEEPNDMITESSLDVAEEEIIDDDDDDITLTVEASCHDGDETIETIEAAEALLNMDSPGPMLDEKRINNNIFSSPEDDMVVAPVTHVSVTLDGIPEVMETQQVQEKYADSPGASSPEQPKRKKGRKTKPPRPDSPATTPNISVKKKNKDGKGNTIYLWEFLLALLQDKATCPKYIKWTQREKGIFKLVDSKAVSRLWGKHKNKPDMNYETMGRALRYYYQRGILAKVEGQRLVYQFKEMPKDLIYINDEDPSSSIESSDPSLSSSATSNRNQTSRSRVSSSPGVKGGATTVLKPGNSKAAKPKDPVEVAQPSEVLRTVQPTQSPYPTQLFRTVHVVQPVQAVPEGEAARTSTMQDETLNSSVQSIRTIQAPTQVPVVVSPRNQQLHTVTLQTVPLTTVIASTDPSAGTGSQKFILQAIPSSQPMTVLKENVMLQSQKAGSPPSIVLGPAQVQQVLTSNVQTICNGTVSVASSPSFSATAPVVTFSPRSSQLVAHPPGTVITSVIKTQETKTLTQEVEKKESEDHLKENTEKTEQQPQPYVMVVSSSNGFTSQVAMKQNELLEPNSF
# Outline: as §1
# EHF = molecular target: T5, EHF (Homo sapiens, UniProt Q9NZC4 1-300); details: protein: recombinant; tags: N-terminal GST; dsDNA, one strand shown
# T5 sequence: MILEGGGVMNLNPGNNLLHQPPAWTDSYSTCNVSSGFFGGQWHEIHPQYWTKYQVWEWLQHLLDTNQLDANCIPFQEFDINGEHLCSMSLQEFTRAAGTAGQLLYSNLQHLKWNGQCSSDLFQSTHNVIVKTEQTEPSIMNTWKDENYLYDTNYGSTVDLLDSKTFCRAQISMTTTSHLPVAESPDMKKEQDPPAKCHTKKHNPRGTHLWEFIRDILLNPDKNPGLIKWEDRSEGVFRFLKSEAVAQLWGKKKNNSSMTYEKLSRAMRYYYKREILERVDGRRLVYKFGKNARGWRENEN
# Outline: as §1
# SPI1 = SPI1 (Homo sapiens, UniProt P17947 1-270); details: protein: recombinant; tags: N-terminal GST; dsDNA, one strand shown
# Outline: as §1
# SPIB = SPIB (Homo sapiens, UniProt Q01892 1-262); details: protein: recombinant; tags: N-terminal GST; dsDNA, one strand shown
# Sequence of SPIB (Q01892 whole entry): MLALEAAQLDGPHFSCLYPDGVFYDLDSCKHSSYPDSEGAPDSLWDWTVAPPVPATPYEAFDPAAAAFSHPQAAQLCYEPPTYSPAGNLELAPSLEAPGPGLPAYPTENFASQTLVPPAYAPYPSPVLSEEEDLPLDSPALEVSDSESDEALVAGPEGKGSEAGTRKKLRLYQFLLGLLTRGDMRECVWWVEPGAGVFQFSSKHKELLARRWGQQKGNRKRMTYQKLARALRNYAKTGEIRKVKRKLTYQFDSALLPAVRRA
# Outline: as §1
# ELK3 = molecular target: T6, ELK3 (Homo sapiens, UniProt P41970 1-407); details: protein: recombinant; tags: N-terminal GST; dsDNA, one strand shown
# T6 sequence: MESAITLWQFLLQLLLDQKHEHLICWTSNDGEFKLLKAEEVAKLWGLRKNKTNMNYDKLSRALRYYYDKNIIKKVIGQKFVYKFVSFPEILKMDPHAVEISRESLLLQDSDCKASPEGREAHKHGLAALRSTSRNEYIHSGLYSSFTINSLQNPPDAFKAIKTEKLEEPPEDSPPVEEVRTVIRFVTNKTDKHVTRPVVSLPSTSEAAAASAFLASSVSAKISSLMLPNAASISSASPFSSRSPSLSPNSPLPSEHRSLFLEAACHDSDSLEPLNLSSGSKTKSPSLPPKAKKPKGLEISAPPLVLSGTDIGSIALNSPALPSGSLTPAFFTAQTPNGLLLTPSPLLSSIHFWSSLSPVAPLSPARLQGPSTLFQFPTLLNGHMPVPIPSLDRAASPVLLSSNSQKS
# Outline: as §1
# FEV = molecular target: T7, FEV (Homo sapiens, UniProt Q99581 1-238); details: protein: recombinant; tags: N-terminal GST; dsDNA, one strand shown
# T7 sequence: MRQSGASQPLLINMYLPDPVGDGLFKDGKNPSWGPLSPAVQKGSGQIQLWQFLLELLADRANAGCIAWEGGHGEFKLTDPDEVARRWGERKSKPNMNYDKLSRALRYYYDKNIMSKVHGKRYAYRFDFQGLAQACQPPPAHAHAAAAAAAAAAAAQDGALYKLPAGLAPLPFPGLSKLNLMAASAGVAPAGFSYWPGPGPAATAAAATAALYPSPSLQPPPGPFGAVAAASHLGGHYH
# Outline: as §1
# ETV5 = ETV5 (Homo sapiens, UniProt P41161 1-510); details: protein: recombinant; tags: N-terminal GST; dsDNA, one strand shown
# Sequence of ETV5 (P41161 whole entry): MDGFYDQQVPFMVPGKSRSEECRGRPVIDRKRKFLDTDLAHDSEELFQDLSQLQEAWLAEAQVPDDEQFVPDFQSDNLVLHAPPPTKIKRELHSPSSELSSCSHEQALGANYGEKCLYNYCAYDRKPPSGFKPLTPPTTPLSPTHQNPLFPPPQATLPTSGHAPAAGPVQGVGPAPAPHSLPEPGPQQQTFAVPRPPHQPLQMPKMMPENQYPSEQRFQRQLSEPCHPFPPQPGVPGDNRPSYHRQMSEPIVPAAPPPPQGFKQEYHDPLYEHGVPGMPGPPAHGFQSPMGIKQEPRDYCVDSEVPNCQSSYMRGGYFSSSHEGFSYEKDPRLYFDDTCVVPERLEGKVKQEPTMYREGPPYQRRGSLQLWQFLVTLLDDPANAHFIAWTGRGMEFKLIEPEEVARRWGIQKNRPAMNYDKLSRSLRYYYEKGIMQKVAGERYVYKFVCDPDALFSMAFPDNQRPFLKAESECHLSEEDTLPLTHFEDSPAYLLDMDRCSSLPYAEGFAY
# Outline: as §1
# HSF1 = HSF1 (Homo sapiens, UniProt Q00613 1-529); details: protein: recombinant; tags: N-terminal GST; chain copies: 3; dsDNA, one strand shown
# Sequence of HSF1 (Q00613 whole entry): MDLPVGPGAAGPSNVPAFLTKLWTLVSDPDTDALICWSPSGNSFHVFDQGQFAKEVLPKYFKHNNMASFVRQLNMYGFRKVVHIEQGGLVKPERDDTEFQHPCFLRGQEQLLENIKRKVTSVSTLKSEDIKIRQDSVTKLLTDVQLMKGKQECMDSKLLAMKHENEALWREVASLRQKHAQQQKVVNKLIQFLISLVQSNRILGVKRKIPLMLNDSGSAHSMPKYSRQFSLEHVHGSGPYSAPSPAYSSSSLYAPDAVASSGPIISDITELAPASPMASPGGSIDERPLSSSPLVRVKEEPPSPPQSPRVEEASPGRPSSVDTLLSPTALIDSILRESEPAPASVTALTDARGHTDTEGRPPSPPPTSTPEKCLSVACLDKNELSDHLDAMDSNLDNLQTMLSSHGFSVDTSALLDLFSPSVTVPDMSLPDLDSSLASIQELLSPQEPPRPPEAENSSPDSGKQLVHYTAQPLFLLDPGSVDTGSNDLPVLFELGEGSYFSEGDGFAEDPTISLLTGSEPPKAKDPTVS
# Outline: as §1
# SPIC = molecular target: T8, SPIC (Homo sapiens, UniProt Q8N5J4 1-248); details: protein: recombinant; tags: N-terminal GST; dsDNA, one strand shown
# T8 sequence: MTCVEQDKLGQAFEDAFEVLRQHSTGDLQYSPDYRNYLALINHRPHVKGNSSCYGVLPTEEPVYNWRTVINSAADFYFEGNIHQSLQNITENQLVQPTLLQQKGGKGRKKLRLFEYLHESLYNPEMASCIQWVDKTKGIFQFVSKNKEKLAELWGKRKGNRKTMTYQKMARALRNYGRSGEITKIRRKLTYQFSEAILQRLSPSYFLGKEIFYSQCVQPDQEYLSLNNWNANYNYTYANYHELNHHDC
# Outline: as §1
# ELF4 = ELF4 (Homo sapiens, UniProt Q99607 1-663); details: protein: recombinant; tags: N-terminal GST; dsDNA, one strand shown
# Sequence of ELF4 (Q99607 whole entry): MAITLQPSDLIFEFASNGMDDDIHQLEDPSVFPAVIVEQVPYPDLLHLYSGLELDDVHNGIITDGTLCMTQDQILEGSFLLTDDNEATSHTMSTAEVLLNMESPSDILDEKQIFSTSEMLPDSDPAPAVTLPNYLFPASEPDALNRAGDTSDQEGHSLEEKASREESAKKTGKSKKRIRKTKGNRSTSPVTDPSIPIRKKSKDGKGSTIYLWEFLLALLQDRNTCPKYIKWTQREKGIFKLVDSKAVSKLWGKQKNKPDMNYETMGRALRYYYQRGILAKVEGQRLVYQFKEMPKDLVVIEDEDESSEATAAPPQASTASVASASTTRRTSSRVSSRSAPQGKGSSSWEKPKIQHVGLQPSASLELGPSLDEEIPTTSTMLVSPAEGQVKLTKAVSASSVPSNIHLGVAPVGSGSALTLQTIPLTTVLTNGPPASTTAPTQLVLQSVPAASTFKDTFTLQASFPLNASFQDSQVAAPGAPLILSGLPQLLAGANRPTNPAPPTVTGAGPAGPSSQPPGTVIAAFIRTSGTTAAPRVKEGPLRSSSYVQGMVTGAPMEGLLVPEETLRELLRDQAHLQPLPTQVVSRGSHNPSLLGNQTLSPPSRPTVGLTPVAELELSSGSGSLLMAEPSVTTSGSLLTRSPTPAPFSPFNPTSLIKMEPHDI
# Outline: as §1
# ELK4 = molecular target: T9, ELK4 (Homo sapiens, UniProt P28324-2 1-405); details: protein: recombinant; tags: N-terminal GST; dsDNA, one strand shown
# T9 sequence: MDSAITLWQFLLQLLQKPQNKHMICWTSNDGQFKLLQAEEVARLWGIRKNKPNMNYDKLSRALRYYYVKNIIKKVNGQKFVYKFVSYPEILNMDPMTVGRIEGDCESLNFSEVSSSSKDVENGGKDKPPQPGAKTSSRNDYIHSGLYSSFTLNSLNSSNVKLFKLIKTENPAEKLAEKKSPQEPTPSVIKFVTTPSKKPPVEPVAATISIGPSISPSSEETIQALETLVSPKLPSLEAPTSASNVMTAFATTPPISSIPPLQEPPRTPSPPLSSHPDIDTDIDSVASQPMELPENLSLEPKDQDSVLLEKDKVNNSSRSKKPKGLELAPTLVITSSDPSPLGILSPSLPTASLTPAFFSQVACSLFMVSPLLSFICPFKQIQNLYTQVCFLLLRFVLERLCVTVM
# Outline: as §1
# ETV2 = molecular target: T10, ETV2 (Homo sapiens, UniProt O00321 1-342); details: protein: recombinant; tags: N-terminal GST; dsDNA, one strand shown
# T10 sequence: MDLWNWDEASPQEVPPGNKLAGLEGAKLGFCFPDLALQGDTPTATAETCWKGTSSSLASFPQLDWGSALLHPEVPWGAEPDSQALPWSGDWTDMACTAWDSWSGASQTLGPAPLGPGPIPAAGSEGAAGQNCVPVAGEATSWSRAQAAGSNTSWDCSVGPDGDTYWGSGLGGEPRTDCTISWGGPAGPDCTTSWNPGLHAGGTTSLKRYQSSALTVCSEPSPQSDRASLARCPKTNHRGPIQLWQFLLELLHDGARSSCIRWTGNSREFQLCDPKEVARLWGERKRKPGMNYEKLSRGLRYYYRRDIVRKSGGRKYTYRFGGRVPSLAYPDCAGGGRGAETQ
# Outline: as §1
# ELF3 = molecular target: T11, ELF3 (Homo sapiens, UniProt P78545 1-371); details: protein: recombinant; tags: N-terminal GST; dsDNA, one strand shown
# T11 sequence: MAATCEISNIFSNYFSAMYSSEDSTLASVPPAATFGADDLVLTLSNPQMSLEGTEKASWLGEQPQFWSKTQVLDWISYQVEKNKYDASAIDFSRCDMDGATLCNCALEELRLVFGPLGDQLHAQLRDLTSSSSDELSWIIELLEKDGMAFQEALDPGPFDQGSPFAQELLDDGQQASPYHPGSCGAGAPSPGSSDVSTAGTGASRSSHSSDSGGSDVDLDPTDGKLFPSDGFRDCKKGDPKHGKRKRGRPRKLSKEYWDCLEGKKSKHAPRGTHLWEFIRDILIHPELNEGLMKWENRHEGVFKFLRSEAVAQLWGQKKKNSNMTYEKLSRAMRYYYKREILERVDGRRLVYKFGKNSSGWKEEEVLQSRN
# Outline: as §1
# CRX = CRX (Homo sapiens, UniProt O43186 1-299); details: protein: recombinant; tags: N-terminal GST; dsDNA, one strand shown
# Sequence of CRX (O43186 whole entry): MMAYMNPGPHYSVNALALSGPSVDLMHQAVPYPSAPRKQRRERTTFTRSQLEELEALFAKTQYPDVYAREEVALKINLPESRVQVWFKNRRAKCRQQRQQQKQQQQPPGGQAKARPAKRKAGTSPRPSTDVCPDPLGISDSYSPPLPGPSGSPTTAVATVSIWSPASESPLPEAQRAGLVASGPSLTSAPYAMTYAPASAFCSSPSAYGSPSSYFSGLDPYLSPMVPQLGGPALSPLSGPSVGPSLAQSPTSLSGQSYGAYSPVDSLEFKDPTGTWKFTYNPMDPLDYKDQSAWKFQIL
# Outline: as §1
# ETV1 = ETV1 (Homo sapiens, UniProt P50549 1-477); details: protein: recombinant; tags: N-terminal GST; dsDNA, one strand shown
# Sequence of ETV1 (P50549 whole entry): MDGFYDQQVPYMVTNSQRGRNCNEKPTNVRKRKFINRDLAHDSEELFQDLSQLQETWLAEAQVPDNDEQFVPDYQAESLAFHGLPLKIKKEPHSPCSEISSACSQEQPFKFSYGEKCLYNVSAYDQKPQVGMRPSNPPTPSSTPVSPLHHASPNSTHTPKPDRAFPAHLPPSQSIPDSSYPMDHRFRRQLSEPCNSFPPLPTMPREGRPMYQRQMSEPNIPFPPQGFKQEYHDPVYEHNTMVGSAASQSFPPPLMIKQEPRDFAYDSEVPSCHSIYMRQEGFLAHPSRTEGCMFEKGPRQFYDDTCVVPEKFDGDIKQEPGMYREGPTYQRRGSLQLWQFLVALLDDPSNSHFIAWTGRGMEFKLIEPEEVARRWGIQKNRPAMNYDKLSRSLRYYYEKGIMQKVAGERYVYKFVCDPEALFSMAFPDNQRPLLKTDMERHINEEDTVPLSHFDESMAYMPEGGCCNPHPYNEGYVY
# Outline: as §1
sequence,measurement,setting,value
TACGCA,binding signal,FLI1,"1.18 fold enrichment (6-mer frequency, TF over GST control)"
same,binding signal,ELK1,"1.2 fold enrichment (6-mer frequency, TF over GST control)"
same,binding signal,GABPA,"1.11 fold enrichment (6-mer frequency, TF over GST control)"
same,binding signal,ERG,"1.15 fold enrichment (6-mer frequency, TF over GST control)"
same,binding signal,ELF1,"1.2 fold enrichment (6-mer frequency, TF over GST control)"
same,binding signal,EHF,"1.26 fold enrichment (6-mer frequency, TF over GST control)"
same,binding signal,SPI1,"1.12 fold enrichment (6-mer frequency, TF over GST control)"
same,binding signal,SPIB,"1.1 fold enrichment (6-mer frequency, TF over GST control)"
same,binding signal,ELK3,"1.25 fold enrichment (6-mer frequency, TF over GST control)"
same,binding signal,FEV,"1.16 fold enrichment (6-mer frequency, TF over GST control)"
same,binding signal,ETV5,"1.21 fold enrichment (6-mer frequency, TF over GST control)"
same,binding signal,HSF1,"1.06 fold enrichment (6-mer frequency, TF over GST control)"
same,binding signal,SPIC,"1.16 fold enrichment (6-mer frequency, TF over GST control)"
same,binding signal,ELF4,"1.23 fold enrichment (6-mer frequency, TF over GST control)"
same,binding signal,ELK4,"1.12 fold enrichment (6-mer frequency, TF over GST control)"
same,binding signal,ETV2,"1.15 fold enrichment (6-mer frequency, TF over GST control)"
same,binding signal,ELF3,"1.19 fold enrichment (6-mer frequency, TF over GST control)"
same,binding signal,CRX,"1.21 fold enrichment (6-mer frequency, TF over GST control)"
same,binding signal,ETV1,"1.25 fold enrichment (6-mer frequency, TF over GST control)"
